This passage reports Potency and activity change, negative = cytotoxicity results from PubChem BioAssay (NCATS).

The nature of experiment [1]: P-glycoprotein substrates identified in KB-8-5-11 adenocarcinoma cell line, qHTS therapeutic library screen (AID 1346987). Further: nearly all actives have a fitted effect of over 65% in size. The following applies: KB-8-5-11 (P-gp overexpressing) viability, CellTiter-Glo, 72 h; series mostly up to 44.5 µM. The method, boiled down: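 Compounds are pinned in dose-response onto KB-8-5-11 cells (500 cells/well, colchicine-free medium) and left 72 h at 37 degree C. CellTiter-Glo luminescence then yields AC50 values.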
On the technique in general: Quantitative high-throughput screening tests each substance at several concentrations.

For experiment [2], the system named is Zika virus NS2B-NS3 protease (unlinked complex). The experiment can be described thus: Primary screen GU Rhodamine qHTS for Zika virus inhibitors: Unlinked NS2B-NS3 protease assay (AID 1347159). Further: nearly all actives have a fitted effect of over 60% in size. Further: potency means the concentration at half of the fitted maximal effect. The following applies: Recombinant ZIKV NS2B-NS3 protease, Rhodamine110 substrate fluorescence; series mostly up to 107 µM. The essentials:
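In dose–response format, inhibition of unlinked protease (25 nM) was measured with 1.5 microM bis-peptide Rhodamine110 substrate. Aprotinin served as the intraplate control.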

Experiment [3] deals with Zika virus NS2B-NS3 protease (linked construct). The experiment in a line: Primary screen NINDS Rhodamine qHTS for Zika virus inhibitors (AID 1347160). Further: nearly all actives have a fitted effect of over 55% in size. Further: potency means the concentration at half of the fitted maximal effect. The following applies: purified NS2B-NS3 protease, Rhodamine110 substrate fluorescence; series mostly up to 33.1 µM. The essentials: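 Each compound, titrated, sat 15 min with 25 nM linked protease before 1.5 microM Rhodamine110 substrate went in. Fluorescence gain over the next 15 min, in pH 8.0 Tris with Tween 20, gave Hill-fitted curves.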

Results filed as inconclusive are left out. Values without a mark were called inactive. Calls of active or inactive are those of the source. The call rests on the fitted dose curve; in most records, active means well fitted curve in the direction sought with a large enough effect; inconclusive means small, poorly fitted or top-dose-only effect, or another doubt; inactive means no such curve, though single readings can be large; an effect the other way counts as inactive or inconclusive. Where a SMILES comes first, the peptide text is derived from it.
On the % scale 0 is the no-effect control and ±100 the full control effect.

Turning to `O=C(OCC1=CC(Cl)C(O)C(OC(=O)c2ccccc2)C1O)c1ccccc1` (configuration not stated), the Potency entry in experiment [1], in experiment [2] and in experiment [3] was “inactive” each time.
For `C/C=C(\C)C(=O)OC[C@H]1O[C@@H](O[C@H]2[C@@H](O[C@H]3O[C@H](COC(=O)/C(C)=C/C)[C@@H](O)[C@H](O)[C@H]3O[C@@H]3O[C@H](COC(=O)/C(C)=C/C)[C@@H](O)[C@H](OC(=O)/C(C)=C/C)[C@H]3O)O[C@H](COC(=O)/C(C)=C/C)[C@@H](O)[C@@H]2O)[C@H](O)[C@@H](O)[C@@H]1O`, in experiment [1], the activity change, negative = cytotoxicity is 0.351% [at 9.29 µM]. Also, the Potency entry in experiment [2] and in experiment [3] was “inactive” in each case.
Take `CCC1=C(C)C(=O)C(C)CC12C(=O)CCC2C(=O)O` (configuration not stated): the Potency result in experiment [1], in experiment [2] and in experiment [3] was “inactive” each time.
In the case of `COc1cn(-c2ccc(-n3cccn3)cc2F)nc(-c2ccnn2-c2ccccc2)c1=O`, the Potency result in experiment [1], in experiment [2] and in experiment [3] was “inactive” in each case.
For `COC(O)(CC(C)C)C1Oc2cc(C)[nH]c(=O)c2O1` (configuration not stated), the Potency result in experiment [1], in experiment [2] and in experiment [3] was “inactive” each time.
For the compound `CC(=O)[C@@H]1C[C@H](C(C)(C)O[C@@H]2O[C@H](CO)[C@@H](O)[C@H](O)[C@H]2O)CC[C@@]2(CO)OC(=O)C[C@@H]12`, the Potency result in experiment [1], in experiment [2] and in experiment [3] was “inactive” each time.
`CC(C)=CCC[C@](C)(O[C@@H]1O[C@H](CO[C@@H]2OC[C@H](O)[C@H](O)[C@H]2O)[C@@H](O)[C@H](O)[C@H]1O)[C@H]1CC[C@]2(C)[C@@H]1[C@H](O)C[C@@H]1[C@@]3(C)CC[C@H](O[C@@H]4O[C@H](CO)[C@@H](O)[C@H](O)[C@H]4O[C@@H]4O[C@H](CO)[C@@H](O)[C@H](O)[C@H]4O)C(C)(C)[C@@H]3CC[C@]12C`: the Potency result in experiment [1], in experiment [2] and in experiment [3] was “inactive” throughout.
As for `CC(=O)OC(C)(C)/C=C/C(=O)[C@](C)(O)C1[C@H](O)C[C@@]2(C)[C@@H]3CC=C4[C@@H](C[C@H](O[C@@H]5O[C@H](CO)[C@@H](O)[C@H](O)[C@H]5O)C(=O)C4(C)C)[C@]3(C)C(=O)C[C@]12C` (some centres not stated), the Potency result in experiment [1], in experiment [2] and in experiment [3] was “inactive” throughout.
Regarding `C=C(C(=O)O)[C@@H]1CC[C@@]2(C)CC[C@@H](O)C(=C)C2C1` (some centres not stated), the Potency result in experiment [1], in experiment [2] and in experiment [3] was “inactive” each time.
Take `COc1ccc(CCC(=O)O)c(O[C@@H]2O[C@H](CO)[C@@H](O)[C@H](O)[C@H]2O)c1`: the Potency result in experiment [1], in experiment [2] and in experiment [3] was “inactive” throughout.
In the case of `CC1(C)C(=O)CCC2(C)C1C(O)C=C1COC(=O)C12O` (configuration not stated), the Potency entry in experiment [1], in experiment [2] and in experiment [3] was “inactive” in each case.
For `CC1=C[C@@H]2[C@H]3[C@@H]4O[C@@](C)(CC[C@H]4O)[C@H]3CC(=O)[C@]23C(=O)N[C@@H](CC(C)C)[C@@H]3[C@@H]1C`, the Potency entry in experiment [1], in experiment [2] and in experiment [3] was “inactive” each time.
For the compound `CC(NC(=O)CC(=O)O)C(=O)Nc1ccccc1C(N)=O` (configuration not stated), the Potency result in experiment [1], in experiment [2] and in experiment [3] was “inactive” throughout.
As for `C[C@@H]1O[C@@H](O[C@H]2[C@@H]3C=CO[C@@H](O[C@@H]4O[C@H](CO)[C@@H](O)[C@H](O)[C@H]4O)[C@@H]3[C@@]3(CO)O[C@@H]23)[C@H](O)[C@H](OC(=O)/C=C/c2ccc(O)cc2)[C@H]1OC(=O)/C=C/c1ccc(O)cc1`, the Potency entry in experiment [1], in experiment [2] and in experiment [3] was “inactive” each time.
Regarding `CC(C)(CC(=O)N1CCCC1)NCC(=O)N1C[C@@H](F)C[C@H]1C#N`, the Potency result in experiment [1], in experiment [2] and in experiment [3] was “inactive” in each case.
In the case of `COC(=O)C1=CO[C@@H](O[C@@H]2O[C@H](CO)[C@@H](O)[C@H](O)[C@H]2O)[C@@H]2[C@@H](C(=O)O)CC[C@H]12`, the Potency result in experiment [1], in experiment [2] and in experiment [3] was “inactive” throughout.
Regarding `CCOC(=O)COc1ccc2c(c1)C[C@@H](NC[C@H](O)c1cccc(Cl)c1)CC2`, the Potency result in experiment [1], in experiment [2] and in experiment [3] was “inactive” each time.
Take `COC(=O)C1=COC(O[C@@H]2O[C@H](CO)[C@@H](O)[C@H](O)[C@H]2O)C2C(C)C(=O)CC12` (some centres not stated): the Potency entry in experiment [1], in experiment [2] and in experiment [3] was “inactive” each time.
With `CC1(C)CC2C3=CCC4[C@@]5(C)CC[C@H](OC6OCC(O)C(OC7OC(CO)C(O)C(O)C7O)C6O)C(C)(C)C5CC[C@@]4(C)[C@]3(C)C[C@H](O)[C@@]2(CO)[C@H](OC(=O)c2ccccc2)C1` (some centres not stated), the activity change, negative = cytotoxicity in experiment [1] is -4.21% [at 9.29 µM]. Further, the Potency entry in experiment [2] and in experiment [3] was “inactive” in each case.
For `CC1CCC2C(C(=O)O)=CC3(O)CC(C)(C)CC123` (configuration not stated), the Potency entry in experiment [1], in experiment [2] and in experiment [3] was “inactive” in each case.
For the compound `C=C(C)[C@@H]1CC[C@]2(C(=O)O)CC[C@]3(C)[C@H](CCC4[C@@]5(C)CCC(=O)C(C)(C)C5C(O)C[C@]43C)C12` (some centres not stated), the Potency entry in experiment [1], in experiment [2] and in experiment [3] was “inactive” throughout.
For `Cc1oc2nc3c(c(NC(=O)CN4CCCC4=O)c2c1C)CCCC3`, the Potency result in experiment [1], in experiment [2] and in experiment [3] was “inactive” each time.
For `C/C=C1/CC2C(=O)Nc3cc(O)c(OC)cc3C(=O)N2C1` (configuration not stated), the Potency entry in experiment [1], in experiment [2] and in experiment [3] was “inactive” in each case.
In the case of `Cn1cc(CCn2cnc(-c3cnn(C)c3)c2-c2ccc(C#N)cc2)cn1`, the Potency entry in experiment [1], in experiment [2] and in experiment [3] was “inactive” throughout.
On to `NCCCCN(Cc1nc2ccccc2[nH]1)[C@H]1CCCc2cccnc21`, for which the Potency result in experiment [1], in experiment [2] and in experiment [3] was “inactive” each time.
As for `CCOc1nc2c(N)ncnc2n1CC`, the Potency result in experiment [1], in experiment [2] and in experiment [3] was “inactive” throughout.
Consider `O=C(O)c1cccc(C(=O)CCC2OC(n3cnc4c(=O)[nH]cnc43)C(O)C2O)c1` (configuration not stated), for which the Potency result in experiment [1], in experiment [2] and in experiment [3] was “inactive” in each case.
As to `COc1cc(CO)cc(OC)c1O[C@@H]1O[C@H](CO)[C@@H](O)[C@H](O)[C@H]1O`, the Potency result in experiment [1], in experiment [2] and in experiment [3] was “inactive” in each case.
`Cc1ccc(Cl)cc1N(CC(=O)Nc1c(F)cccc1F)S(C)(=O)=O`: the Potency result in experiment [1], in experiment [2] and in experiment [3] was “inactive” each time.
As for `CN[C@H](CNC(=O)N1CCC[C@@H]([C@@H](OCCNC(=O)OC)c2cccc(Cl)c2)C1)C[C@H]1CCCOC1`, the Potency result in experiment [1], in experiment [2] and in experiment [3] was “inactive” each time.
With `O=C(O)C(Cc1ccccc1)NC(=O)C1CCCN1` (stereo not drawn) (H-Pro-Phe-OH; configuration not given here), the Potency result in experiment [1], in experiment [2] and in experiment [3] was “inactive” throughout.
Take `C=C(CCO)C(=O)OCC1OCC(OC(=O)C(=C)CCO[C@@H]2O[C@H](CO)[C@@H](O)[C@H](O)[C@H]2O)C(O)C1O` (some centres not stated): the Potency result in experiment [1], in experiment [2] and in experiment [3] was “inactive” throughout.
As for `CC1(C)CC=C(C#Cc2ccccc2)c2cc(/C=C/c3ccc(C(=O)O)cc3)ccc21`, the Potency result in experiment [1] is “inactive”. Also, the Potency was 6.31 µM (active) in experiment [2] and 15.8 µM (active) in experiment [3].
As for `CC1(C)C2CC[C@@]34CC(CC[C@H]3[C@]2(C)CC[C@@H]1O[C@@H]1O[C@H](CO)[C@@H](O)[C@H](O)[C@H]1O)[C@](C)(O)C4` (some centres not stated), the Potency result in experiment [1], in experiment [2] and in experiment [3] was “inactive” each time.
As to `COC(=O)[C@H](O)[C@H]1C(C)(C)[C@H](OC(C)=O)[C@@]2(O)C(=O)[C@]1(C)C1CC[C@]3(C)C(CC(=O)O[C@H]3c3ccoc3)[C@]13O[C@@H]32` (some centres not stated), the Potency result in experiment [1], in experiment [2] and in experiment [3] was “inactive” each time.
For `C[C@@H]1CCC2C(C)(C)[C@H](O)[C@H](O)C[C@]2(C)[C@@]12Cc1c(O)cc3c(c1O2)CN(CCCC(=O)O)C3=O` (some centres not stated), the Potency result in experiment [1], in experiment [2] and in experiment [3] was “inactive” throughout.
Regarding `CC1(C)CC[C@]2(C(=O)O)[C@H](O)C[C@]3(C)C(=CCC4[C@@]5(C)CC[C@H](O[C@@H]6OC[C@@H](O)[C@H](O)[C@H]6O)[C@@](C)(C(=O)O)C5CC[C@]43C)[C@@H]2C1` (some centres not stated), the Potency entry in experiment [1], in experiment [2] and in experiment [3] was “inactive” each time.
With `COc1cc([C@@H](O[C@@H]2O[C@H](CO)[C@@H](O)[C@H](O)[C@H]2O)[C@@H]2CO[C@H](c3ccc(O)c(OC)c3)[C@H]2CO)ccc1O`, the Potency result in experiment [1], in experiment [2] and in experiment [3] was “inactive” throughout.
Regarding `CC1C(=O)OCC2=CC[N+]3([O-])CCC(OC(=O)C(C)(O)C1(C)O)C23` (configuration not stated), the Potency result in experiment [1], in experiment [2] and in experiment [3] was “inactive” in each case.
